# Source: PubChem
# The list is not random: actives were taken first. Their share in the collection is about 27%.
# CYP2C19 act: activators of human cytochrome P450 2C19; recombinant CYP2C19, luciferin-H EGE luminescence; active compounds read high; 0 = fully inhibited enzyme, 1 = untreated enzyme; activation factor at 5 µM; 96,000 tested, under 10 active;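 active = activation factor of at least 2 at 5 µM in the primary screen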;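 also: 0 = wells with 2.5 mM tranylcypromine and 1 = vehicle-only wells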
# CYP2C9 act: CYP2C9 (human) activation. activation factor at 5 µM. 96,000 tested, 1.4% active. P11712. recombinant CYP2C9, luciferin-H conversion, luminescence; active compounds read high; factor 1 = untreated enzyme, 0 = blocked;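 active = activation factor of 2 or more for CYP2C9 at a 5 µM dose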;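 also: 0 = sulfaphenazole-blocked wells and 1 = vehicle-only wells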
# CYP2C19 inh: inhibitors of human CYP2C19. inhibition, % at 5 µM. 96,000 tested, 21% active. AID 778. CYP2C19 Supersomes, luciferin-H EGE luminescence, 30 min. P33261;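 active = CYP2C19 inhibition above a set limit at 5 µM in the primary screen, cut at about 50% in these data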;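 also: plate controls were negative control wells for no effect and 2.5 mM tranylcypromine positive control for full effect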
# sEH inh: soluble epoxide hydrolase (human) inhibition. P34913. recombinant human sEH enzymatic activity assay. inhibition, % at 2 µM. 91,000 tested, 0.34% active. AID 707; in the data active = inhibition above about 80%
# Target sequence (P34913 whole entry, looked up): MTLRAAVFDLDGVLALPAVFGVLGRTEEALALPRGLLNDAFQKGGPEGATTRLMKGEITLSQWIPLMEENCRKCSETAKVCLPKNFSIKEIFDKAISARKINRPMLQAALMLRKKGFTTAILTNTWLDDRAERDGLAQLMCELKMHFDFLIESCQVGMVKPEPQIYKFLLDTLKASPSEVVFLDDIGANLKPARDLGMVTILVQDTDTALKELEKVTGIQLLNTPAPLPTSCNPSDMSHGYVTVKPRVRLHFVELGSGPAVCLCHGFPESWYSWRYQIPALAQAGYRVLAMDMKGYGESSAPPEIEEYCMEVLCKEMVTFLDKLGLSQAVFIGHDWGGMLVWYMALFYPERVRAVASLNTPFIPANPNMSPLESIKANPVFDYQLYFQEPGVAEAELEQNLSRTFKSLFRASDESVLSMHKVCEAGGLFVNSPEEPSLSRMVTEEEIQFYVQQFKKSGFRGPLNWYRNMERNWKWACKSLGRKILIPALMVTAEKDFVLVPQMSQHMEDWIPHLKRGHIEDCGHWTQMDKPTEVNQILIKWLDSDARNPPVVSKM
# sEH act: soluble epoxide hydrolase (human) activation; purified human sEH enzymatic activity, activator screen; AID 717; 91,000 tested, 0.04% active; activation, % at 2 µM; P34913; in the data active = activation above about 37%
# CYP2C9 inhib: blocks human cytochrome P450 2C9; CYP2C9 Supersomes, luciferin-H conversion, luminescence; inhibition, % at 5 µM; 96,000 tested, 20% active; AID 777;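 active = blocking of liver enzyme CYP2C9 beyond about 50% at 5 µM, limit read from the data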
# The depositor's hits bear a star; nt = no result given.
SMILES,CYP2C19 act,CYP2C9 act,CYP2C19 inh,sEH inh,sEH act,CYP2C9 inhib
COC(=O)C1=C(C)Nc2ncnn2C1c1ccccn1 (stereo not given),1,1.2,0,14,-14,-21
O=C(Nc1cnn(Cc2ccc(Cl)c(Cl)c2)c1)c1nc2ncccn2n1,0.9,0.7,7,-6,8,35
O=C(Nc1cccc(-c2nnc(-c3ccccc3)o2)c1)c1ccco1,0.9,0.8,14,nt,nt,23
O=C(CSc1ncn[nH]1)Nc1ccc(Cl)c(Cl)c1,0.4,0.7,63*,2,-1,27
COc1ccc(C2N(c3ccc(Cl)cc3)C(=O)C3CCCN32)cc1 (stereo not given),0.5,0.6,52*,2,-5,45
COc1ccc(-c2nnn(Cc3ccccc3F)n2)cc1,nt,nt,nt,9,-4,nt
COCCn1c(SCC(=O)Nc2ccc(Cl)cn2)nc2ccccc21,0.1,1.2,90*,4,-2,-24
CCC(O)CNc1nc(-n2nc(C)cc2C)nc2sc3c(c12)CCCC3 (stereo not given),0.9,0.8,8,nt,nt,17
CO/N=C(\Cn1ncc(NC2CCCCC2)c(Br)c1=O)c1ccc(Cl)cc1,0.9,0.5,7,-6,7,54*
C=CCN1C(=O)C(Cc2ccc(C)cc2)S/C1=N/N=C/c1ccco1 (stereo not given),1,0.7,5,-6,6,25
CC(C)NC(=O)N(O)C1N(Cc2ccc3c(c2)OCO3)C(=S)SC1(C)C (stereo not given),0,0.1,98*,-12,10,94*
Cc1ccc(S(=O)(=O)N2CC3(C)CN(S(=O)(=O)c4ccc(C)cc4)CC(C)(C2)C3)cc1,0.9,0.7,13,-4,5,32
Cc1cc(-c2ccccc2)nc(N(C)NC(=O)c2cccc(C(F)(F)F)c2)c1S(C)(=O)=O,0.8,0.9,15,3,-3,13
Cc1cccc(-c2cc3nc4c(c(N5CCCC(O)C5)n3n2)CCC4)c1 (stereo not given),0.1,0,87*,11,-11,98*
Cc1[nH]c2ccccc2c1C(=O)CSc1nc2cc(S(=O)(=O)N3CCCCC3)ccc2o1,0.4,0.1,60*,-2,5,90*
Cc1ccc(NC(=O)c2noc3c2CCc2ccccc2-3)cc1,1.1,1.3,-7,-11,11,-34
CC(C)Cn1c(N)c(C(=O)NCC2CCCO2)c2nc3ccccc3nc21 (stereo not given),0.4,0.1,65*,-9,7,85*
CCCCN(CCCC)S(=O)(=O)c1ccc(NC(=O)Cc2cccs2)cc1,0.3,0.1,66*,21,-19,89*
COc1ccc(CNC(=O)CCOc2ccc(C(C)(C)C)cc2)cc1,0.9,0.6,14,30,-30,41
COc1ccccc1NC(=O)Nc1ccnn1C1CCCCC1,0.4,0.6,56*,nt,nt,44
O=C(c1cnc(N2CCN(c3ncccn3)CC2)c2ccccc12)N1CCN(c2ccccn2)CC1,0.3,0.2,68*,-19,19,80*
COc1ccc(-c2noc(CCC(=O)NCCN(C)Cc3ccccc3)n2)cc1,0.6,0.7,44,7,-9,35
Cc1cc(C)c(S(=O)(=O)NCc2cn3c(C)csc3n2)c(C)c1,0.5,1.2,51*,-25,26,-21
COc1ccc(S(=O)(=O)N2CCC(C(=O)N3CCCCC3)CC2)cc1Cl,0.1,0.8,92*,4,-4,20
Cc1csc(NC(=O)c2c(O)c3c(n(CC(C)C)c2=O)CCCC3)n1,0.9,0.5,14,7,-2,51*
SMILES,CYP2C19 act,CYP2C9 act,CYP2C19 inh,sEH inh,sEH act,CYP2C9 inhib
CN(C)c1nc2sc3c(c2c(=O)n1C)CC(C)(C)OC3,0.9,1,6,0,2,5
Cn1c(=O)c2c(nc(CN3CCN(Cc4ccccc4)CC3)n2Cc2ccc(Cl)cc2)n(C)c1=O,0.7,0.5,33,-7,11,51*
Cc1ccccc1-n1c(Cn2c(=O)sc3ccccc32)nnc1SCC(=O)NCC1CCCO1 (stereo not given),0.9,0.5,15,-9,6,50*
COC(=O)c1ccccc1S(=O)(=O)C(C)(C)C,nt,nt,nt,-10,10,nt
Cc1ccc(-c2nn(CC(=O)N(C)C)c(=O)c3ccccc23)cc1S(=O)(=O)N(C)C,0.8,0.4,21,-10,11,62*
COc1ccc2nc(NC(=O)CN(c3ccc(C)cc3)S(=O)(=O)c3c(C)nn(C)c3C)sc2c1,0.5,0.3,48,nt,nt,68*
O=C(NCC(=O)N(c1ccccc1)C(C(=O)NC1CCCCC1)c1ccncc1)c1ccco1 (stereo not given),0.8,0.8,23,-10,11,22
O=C(c1cn(-c2ccccc2)nc1-c1cccs1)N1CCOCC1,0.9,0.6,15,0,2,38
COc1ccc(N2CCN(C(=O)NC3CCCCC3)CC2)cc1,nt,nt,nt,19,-15,nt
Cc1cccc(C)c1OCc1nnc(SCC(=O)Nc2nccs2)n1-c1ccccc1,1.1,1,-14,-9,7,-3
C=CCn1c(SCC(=O)c2ccccc2)nnc1-c1cc2ccccc2o1,0.2,0.6,78*,nt,nt,43
Clc1ccc(-n2c(SC/C=C/c3ccccc3)nnc2-c2cccnc2)cc1,0.4,0.7,56*,-5,2,34
Cc1cc(C2C(C#N)=C(N)OC3=C2C(=O)CCC3)c(C)s1 (stereo not given),0.5,0.8,51*,7,-5,22
CC(=O)c1c(C)nc2ccc(Br)cc2c1C(=O)O,1,0.8,4,-19,18,15
Cc1cc(C)c2cc(CN(Cc3ccc4c(c3)OCO4)Cc3nnnn3Cc3ccco3)c(=O)[nH]c2c1,0.3,0.2,67*,7,-9,80*
COc1ccccc1-c1nnc(NC(C)=O)s1,1.1,2.1*,-7,-1,0,-110
CCCCSc1nc(C)[nH]c1[N+](=O)[O-],0.9,1.2,14,-6,3,-20
COCCNS(=O)(=O)c1ccc(-c2ccc(C)cc2)cc1,0.3,0.1,74*,0,2,93*
Cc1cc(NC(=O)CSc2nc(-c3ccc(F)cc3)cs2)no1,0.9,1.1,12,nt,nt,-8
O=C(NCc1ccco1)c1cnc2sccn2c1=O,1,0.8,-4,-2,1,18
CC(C)(C)NC(=O)CSc1nnnn1C(C)(C)C,0.8,0.9,21,9,-8,8
COC(=O)CNC(c1ccccc1)c1cc(C)ccc1NC(=O)CNC(=O)OCc1ccccc1 (stereo not given),0.2,0.1,82*,5,-3,94*
CCCN1C=CC(=C2C(=O)c3ccccc3C2=O)C=C1,0.2,0.4,76*,nt,nt,58*
CC(C)(C)NS(=O)(=O)c1ccc(CCC(=O)N2CCCCC2)cc1,0.4,0.6,61*,11,-9,39
C=CCn1c(-c2cccc3ccccc23)n[nH]c1=S,0.1,0.5,92*,6,-5,52*
COc1c(Cl)cc(-c2noc(C)c2C(=O)NCCc2ccc(C)cc2)cc1Cl,1,0.6,-2,-2,1,39
NC(=O)Nc1ccc(F)cc1,1,1,-3,1,-2,-3
c1ccc(Nc2ncnc3c2oc2ccccc23)cc1,0.7,1,29,-5,2,-2
Cc1cc(C)c(NC(=O)CSc2nnc(-c3ccncc3)n2Cc2ccco2)c(C)c1,0.7,0.6,27,-1,3,38
